Results taken from paper PMC7862700, “An all-to-all approach to the identification of sequence-specific readers for epigenetic DNA modifications on cytosine”.

Key:
Assay in all cases: DAPPL (digital affinity profiling via proximity ligation, sequencing); 10 mM Tris-HCl pH 7.5, 50 mM NaCl, 1 mM DTT, 4% glycerol, room temperature, 30 min; GST-TFs on glutathione beads, 16-mer random dsDNA library, 0.1% formaldehyde crosslink after washing; high values mean tight binding
FEV = molecular target: T1, FEV (Homo sapiens, UniProt Q99581 1-238); conditions: protein: recombinant; tags: N-terminal GST; dsDNA, one strand shown
T1 sequence: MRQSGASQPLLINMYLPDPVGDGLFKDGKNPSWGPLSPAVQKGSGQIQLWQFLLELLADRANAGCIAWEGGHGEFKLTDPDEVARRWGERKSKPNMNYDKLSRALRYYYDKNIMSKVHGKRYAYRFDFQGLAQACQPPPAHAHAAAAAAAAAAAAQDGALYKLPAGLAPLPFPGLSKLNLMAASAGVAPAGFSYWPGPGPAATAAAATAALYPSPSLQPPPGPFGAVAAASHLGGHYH
Method in brief: (§1)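 Human transcription factors were made in yeast as GST fusions, captured on glutathione beads and barcoded with DNA. With a tag-only sample included, the pool was incubated with 200 nmole of a random double-stranded 16-mer DNA library in Tris/NaCl/DTT/glycerol buffer at room temperature for 30 min, then crosslinked with 0.1% formaldehyde after washing, ligated by proximity, amplified and sequenced. For binding signal, each hexamer's read frequency for a factor is divided by its frequency for the tag-only sample.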

ETV5 = ETV5 (Homo sapiens, UniProt P41161 1-510); conditions: protein: recombinant; tags: N-terminal GST; dsDNA, one strand shown
Method in brief: as §1

HSF1 = HSF1 (Homo sapiens, UniProt Q00613 1-529); conditions: protein: recombinant; tags: N-terminal GST; chain copies: 3; dsDNA, one strand shown
Method in brief: as §1

SPIC = molecular target: T2, SPIC (Homo sapiens, UniProt Q8N5J4 1-248); conditions: protein: recombinant; tags: N-terminal GST; dsDNA, one strand shown
T2 sequence: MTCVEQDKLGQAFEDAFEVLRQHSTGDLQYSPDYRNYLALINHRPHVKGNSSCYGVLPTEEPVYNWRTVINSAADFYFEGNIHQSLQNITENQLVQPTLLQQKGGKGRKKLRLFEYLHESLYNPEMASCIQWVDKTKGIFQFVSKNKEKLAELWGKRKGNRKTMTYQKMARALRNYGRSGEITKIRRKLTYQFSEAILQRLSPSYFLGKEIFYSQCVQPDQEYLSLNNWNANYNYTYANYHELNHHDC
Method in brief: as §1

ELF4 = ELF4 (Homo sapiens, UniProt Q99607 1-663); conditions: protein: recombinant; tags: N-terminal GST; dsDNA, one strand shown
Method in brief: as §1

ELK4 = molecular target: T3, ELK4 (Homo sapiens, UniProt P28324-2 1-405); conditions: protein: recombinant; tags: N-terminal GST; dsDNA, one strand shown
T3 sequence: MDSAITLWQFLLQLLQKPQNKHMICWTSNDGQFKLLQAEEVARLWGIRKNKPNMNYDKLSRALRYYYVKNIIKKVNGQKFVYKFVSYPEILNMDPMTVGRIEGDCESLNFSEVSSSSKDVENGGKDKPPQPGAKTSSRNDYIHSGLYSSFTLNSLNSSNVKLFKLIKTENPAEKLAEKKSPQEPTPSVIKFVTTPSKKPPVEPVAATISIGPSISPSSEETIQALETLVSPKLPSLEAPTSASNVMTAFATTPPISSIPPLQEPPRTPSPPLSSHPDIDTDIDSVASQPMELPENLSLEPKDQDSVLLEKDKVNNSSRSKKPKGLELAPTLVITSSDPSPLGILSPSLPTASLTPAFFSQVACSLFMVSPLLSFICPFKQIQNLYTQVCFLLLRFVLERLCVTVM
Method in brief: as §1

ETV2 = molecular target: T4, ETV2 (Homo sapiens, UniProt O00321 1-342); conditions: protein: recombinant; tags: N-terminal GST; dsDNA, one strand shown
T4 sequence: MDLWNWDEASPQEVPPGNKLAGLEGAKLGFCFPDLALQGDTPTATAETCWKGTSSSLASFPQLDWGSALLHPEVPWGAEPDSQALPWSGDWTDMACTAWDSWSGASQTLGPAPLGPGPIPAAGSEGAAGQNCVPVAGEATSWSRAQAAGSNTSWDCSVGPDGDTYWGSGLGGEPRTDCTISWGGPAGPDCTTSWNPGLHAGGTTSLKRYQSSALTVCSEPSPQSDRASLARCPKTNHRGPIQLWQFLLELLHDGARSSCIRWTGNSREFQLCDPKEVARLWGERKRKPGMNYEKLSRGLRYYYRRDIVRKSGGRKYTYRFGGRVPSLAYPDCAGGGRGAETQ
Method in brief: as §1

ELF3 = molecular target: T5, ELF3 (Homo sapiens, UniProt P78545 1-371); conditions: protein: recombinant; tags: N-terminal GST; dsDNA, one strand shown
T5 sequence: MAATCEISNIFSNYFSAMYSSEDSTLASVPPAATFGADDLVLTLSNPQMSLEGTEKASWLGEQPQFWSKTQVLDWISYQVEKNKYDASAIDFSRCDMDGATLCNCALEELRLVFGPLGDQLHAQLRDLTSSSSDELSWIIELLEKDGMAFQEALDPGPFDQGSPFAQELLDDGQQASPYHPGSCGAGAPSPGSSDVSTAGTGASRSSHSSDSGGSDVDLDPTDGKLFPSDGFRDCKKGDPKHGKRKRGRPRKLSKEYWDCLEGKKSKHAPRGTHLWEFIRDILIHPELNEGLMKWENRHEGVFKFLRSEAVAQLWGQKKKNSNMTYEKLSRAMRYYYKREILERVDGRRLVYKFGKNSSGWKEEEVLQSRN
Method in brief: as §1

CRX = CRX (Homo sapiens, UniProt O43186 1-299); conditions: protein: recombinant; tags: N-terminal GST; dsDNA, one strand shown
Method in brief: as §1

ETV1 = ETV1 (Homo sapiens, UniProt P50549 1-477); conditions: protein: recombinant; tags: N-terminal GST; dsDNA, one strand shown
Method in brief: as §1

ERF = molecular target: T6, ERF (Homo sapiens, UniProt P50548 1-548); conditions: protein: recombinant; tags: N-terminal GST; dsDNA, one strand shown
T6 sequence: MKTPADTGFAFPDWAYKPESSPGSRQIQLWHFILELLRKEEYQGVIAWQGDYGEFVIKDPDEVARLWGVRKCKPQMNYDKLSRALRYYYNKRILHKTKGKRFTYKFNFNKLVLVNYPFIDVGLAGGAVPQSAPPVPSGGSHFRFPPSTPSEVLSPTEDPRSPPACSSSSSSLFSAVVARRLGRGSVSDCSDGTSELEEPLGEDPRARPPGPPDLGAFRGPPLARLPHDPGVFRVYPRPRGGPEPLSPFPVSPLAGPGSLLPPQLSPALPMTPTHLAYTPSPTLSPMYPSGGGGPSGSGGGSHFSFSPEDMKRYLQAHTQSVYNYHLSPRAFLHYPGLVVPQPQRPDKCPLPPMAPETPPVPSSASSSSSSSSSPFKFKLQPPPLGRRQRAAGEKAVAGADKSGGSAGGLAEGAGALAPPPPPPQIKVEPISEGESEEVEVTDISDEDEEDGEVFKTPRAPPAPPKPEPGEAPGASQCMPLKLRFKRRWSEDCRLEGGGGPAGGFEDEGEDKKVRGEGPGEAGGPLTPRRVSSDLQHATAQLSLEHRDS
Method in brief: as §1

ETV3L = molecular target: T7, ETV3L (Homo sapiens, UniProt Q6ZN32 1-361); conditions: protein: recombinant; tags: N-terminal GST; dsDNA, one strand shown
T7 sequence: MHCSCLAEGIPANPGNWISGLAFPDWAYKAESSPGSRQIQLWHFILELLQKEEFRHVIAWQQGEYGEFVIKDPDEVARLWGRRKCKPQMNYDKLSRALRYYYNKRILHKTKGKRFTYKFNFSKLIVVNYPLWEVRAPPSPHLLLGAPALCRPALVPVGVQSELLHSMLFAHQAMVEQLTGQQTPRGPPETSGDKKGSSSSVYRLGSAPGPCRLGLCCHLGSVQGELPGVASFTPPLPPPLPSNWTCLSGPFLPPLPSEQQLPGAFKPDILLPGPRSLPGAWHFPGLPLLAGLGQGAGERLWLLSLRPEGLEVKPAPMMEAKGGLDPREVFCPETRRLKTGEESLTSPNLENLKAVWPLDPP
Method in brief: as §1

ETS2 = molecular target: T8, ETS2 (Homo sapiens, UniProt P15036 1-469); conditions: protein: recombinant; tags: N-terminal GST; dsDNA, one strand shown
T8 sequence: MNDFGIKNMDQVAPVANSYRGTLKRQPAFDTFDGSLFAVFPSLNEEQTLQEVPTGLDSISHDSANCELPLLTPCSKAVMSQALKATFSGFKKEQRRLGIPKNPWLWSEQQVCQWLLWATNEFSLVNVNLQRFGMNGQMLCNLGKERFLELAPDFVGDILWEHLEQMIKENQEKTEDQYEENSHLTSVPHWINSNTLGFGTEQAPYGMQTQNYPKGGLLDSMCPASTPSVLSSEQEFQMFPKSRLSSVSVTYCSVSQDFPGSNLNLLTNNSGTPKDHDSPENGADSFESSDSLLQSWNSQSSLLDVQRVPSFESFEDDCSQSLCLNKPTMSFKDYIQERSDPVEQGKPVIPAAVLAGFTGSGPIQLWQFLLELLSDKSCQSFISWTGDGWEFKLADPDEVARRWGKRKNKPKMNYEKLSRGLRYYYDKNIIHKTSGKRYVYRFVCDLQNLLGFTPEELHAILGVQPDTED
Method in brief: as §1

SPDEF = molecular target: T9, SPDEF (Homo sapiens, UniProt O95238 1-335); conditions: protein: recombinant; tags: N-terminal GST; dsDNA, one strand shown
T9 sequence: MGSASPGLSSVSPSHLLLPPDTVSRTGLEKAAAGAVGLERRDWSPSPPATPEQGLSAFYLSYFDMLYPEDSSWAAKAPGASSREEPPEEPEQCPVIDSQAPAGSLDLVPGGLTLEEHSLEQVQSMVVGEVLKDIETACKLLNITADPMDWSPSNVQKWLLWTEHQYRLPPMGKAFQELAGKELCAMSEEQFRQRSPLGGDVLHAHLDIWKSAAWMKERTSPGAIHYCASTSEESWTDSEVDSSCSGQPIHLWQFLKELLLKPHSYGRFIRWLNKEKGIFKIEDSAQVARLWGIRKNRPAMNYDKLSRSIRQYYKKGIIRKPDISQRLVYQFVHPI
Method in brief: as §1

ETV7 = molecular target: T10, ETV7 (Homo sapiens, UniProt Q9Y603 1-341); conditions: protein: recombinant; tags: N-terminal GST; dsDNA, one strand shown
T10 sequence: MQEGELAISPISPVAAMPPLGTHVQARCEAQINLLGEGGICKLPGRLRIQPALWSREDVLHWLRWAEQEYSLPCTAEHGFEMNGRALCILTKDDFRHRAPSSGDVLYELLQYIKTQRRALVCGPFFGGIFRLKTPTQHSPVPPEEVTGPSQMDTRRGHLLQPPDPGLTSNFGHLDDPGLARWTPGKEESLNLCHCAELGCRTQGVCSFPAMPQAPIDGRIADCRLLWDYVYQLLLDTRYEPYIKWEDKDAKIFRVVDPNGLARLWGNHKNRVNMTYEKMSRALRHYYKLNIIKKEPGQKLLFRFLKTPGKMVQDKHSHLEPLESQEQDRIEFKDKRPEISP
Method in brief: as §1

ELF5 = molecular target: T11, ELF5 (Homo sapiens, UniProt Q9UKW6-2 1-255); conditions: protein: recombinant; tags: N-terminal GST; dsDNA, one strand shown
T11 sequence: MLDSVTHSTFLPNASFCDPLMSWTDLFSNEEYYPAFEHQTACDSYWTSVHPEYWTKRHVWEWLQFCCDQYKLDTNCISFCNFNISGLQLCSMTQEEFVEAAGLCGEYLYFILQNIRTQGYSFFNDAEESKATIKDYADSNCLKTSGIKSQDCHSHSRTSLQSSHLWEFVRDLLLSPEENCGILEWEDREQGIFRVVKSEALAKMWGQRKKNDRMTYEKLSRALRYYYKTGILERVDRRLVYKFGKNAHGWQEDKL
Method in brief: as §1

ETV3 = molecular target: T12, ETV3 (Homo sapiens, UniProt P41162-2 1-143); conditions: protein: recombinant; tags: N-terminal GST; dsDNA, one strand shown
T12 sequence: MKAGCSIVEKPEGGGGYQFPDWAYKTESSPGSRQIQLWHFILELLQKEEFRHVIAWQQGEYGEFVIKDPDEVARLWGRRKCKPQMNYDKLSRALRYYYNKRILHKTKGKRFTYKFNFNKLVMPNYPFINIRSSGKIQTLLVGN
Method in brief: as §1

ETV6 = ETV6 (Homo sapiens, UniProt P41212 1-452); conditions: protein: recombinant; tags: N-terminal GST; dsDNA, one strand shown
Method in brief: as §1

Chain of CRX (O43186 whole entry): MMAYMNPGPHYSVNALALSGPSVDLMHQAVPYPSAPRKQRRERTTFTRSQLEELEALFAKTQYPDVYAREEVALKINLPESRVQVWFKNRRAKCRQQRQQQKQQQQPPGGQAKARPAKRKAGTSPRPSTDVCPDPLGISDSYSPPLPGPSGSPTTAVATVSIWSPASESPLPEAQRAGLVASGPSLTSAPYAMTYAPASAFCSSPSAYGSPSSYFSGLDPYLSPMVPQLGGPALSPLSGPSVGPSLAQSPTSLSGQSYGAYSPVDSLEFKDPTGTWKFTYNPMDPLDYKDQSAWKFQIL
Chain of HSF1 (Q00613 whole entry): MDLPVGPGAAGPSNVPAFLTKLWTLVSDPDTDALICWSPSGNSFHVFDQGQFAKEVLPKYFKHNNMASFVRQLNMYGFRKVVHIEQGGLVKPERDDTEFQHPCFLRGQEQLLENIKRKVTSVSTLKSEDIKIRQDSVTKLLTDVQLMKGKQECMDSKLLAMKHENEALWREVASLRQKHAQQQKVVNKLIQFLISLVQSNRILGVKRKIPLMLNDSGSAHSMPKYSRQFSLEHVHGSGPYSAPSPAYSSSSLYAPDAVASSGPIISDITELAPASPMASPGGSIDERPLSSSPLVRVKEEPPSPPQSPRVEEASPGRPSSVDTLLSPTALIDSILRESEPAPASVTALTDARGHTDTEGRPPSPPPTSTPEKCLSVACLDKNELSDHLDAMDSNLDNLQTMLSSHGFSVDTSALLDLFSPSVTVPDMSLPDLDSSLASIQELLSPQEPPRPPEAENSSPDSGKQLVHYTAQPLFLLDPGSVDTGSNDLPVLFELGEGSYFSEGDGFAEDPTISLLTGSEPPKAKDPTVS
Chain of ETV5 (P41161 whole entry): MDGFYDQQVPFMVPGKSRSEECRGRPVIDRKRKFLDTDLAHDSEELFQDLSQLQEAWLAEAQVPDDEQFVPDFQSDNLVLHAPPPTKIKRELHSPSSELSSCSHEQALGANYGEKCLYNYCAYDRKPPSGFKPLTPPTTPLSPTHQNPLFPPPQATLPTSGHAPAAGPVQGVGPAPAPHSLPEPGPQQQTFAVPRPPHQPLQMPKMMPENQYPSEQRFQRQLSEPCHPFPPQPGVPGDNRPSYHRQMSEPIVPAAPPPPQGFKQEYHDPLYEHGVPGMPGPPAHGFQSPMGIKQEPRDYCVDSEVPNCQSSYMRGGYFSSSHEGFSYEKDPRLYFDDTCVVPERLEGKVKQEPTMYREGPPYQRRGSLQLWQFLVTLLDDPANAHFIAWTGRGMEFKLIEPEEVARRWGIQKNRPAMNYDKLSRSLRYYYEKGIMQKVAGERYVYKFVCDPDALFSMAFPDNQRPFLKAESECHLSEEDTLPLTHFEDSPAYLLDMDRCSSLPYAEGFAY
Chain of ELF4 (Q99607 whole entry): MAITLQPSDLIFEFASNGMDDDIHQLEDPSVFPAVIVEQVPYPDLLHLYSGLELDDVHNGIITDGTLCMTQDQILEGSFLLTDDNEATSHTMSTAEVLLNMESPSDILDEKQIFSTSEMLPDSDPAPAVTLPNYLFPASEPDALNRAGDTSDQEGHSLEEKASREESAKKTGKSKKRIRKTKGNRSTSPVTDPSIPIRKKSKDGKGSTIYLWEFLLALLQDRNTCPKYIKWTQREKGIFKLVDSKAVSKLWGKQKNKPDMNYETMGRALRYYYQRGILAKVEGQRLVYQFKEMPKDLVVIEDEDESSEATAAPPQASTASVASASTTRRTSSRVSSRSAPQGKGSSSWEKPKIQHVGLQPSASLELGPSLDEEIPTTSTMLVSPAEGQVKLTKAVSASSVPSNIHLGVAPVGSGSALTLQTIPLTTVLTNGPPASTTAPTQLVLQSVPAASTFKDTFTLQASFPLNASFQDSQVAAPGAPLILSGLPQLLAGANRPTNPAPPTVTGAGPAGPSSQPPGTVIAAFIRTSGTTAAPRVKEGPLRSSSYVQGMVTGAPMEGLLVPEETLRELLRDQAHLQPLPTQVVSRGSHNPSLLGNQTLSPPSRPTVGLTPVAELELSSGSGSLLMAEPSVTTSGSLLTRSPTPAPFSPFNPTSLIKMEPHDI
Chain of ETV6 (P41212 whole entry): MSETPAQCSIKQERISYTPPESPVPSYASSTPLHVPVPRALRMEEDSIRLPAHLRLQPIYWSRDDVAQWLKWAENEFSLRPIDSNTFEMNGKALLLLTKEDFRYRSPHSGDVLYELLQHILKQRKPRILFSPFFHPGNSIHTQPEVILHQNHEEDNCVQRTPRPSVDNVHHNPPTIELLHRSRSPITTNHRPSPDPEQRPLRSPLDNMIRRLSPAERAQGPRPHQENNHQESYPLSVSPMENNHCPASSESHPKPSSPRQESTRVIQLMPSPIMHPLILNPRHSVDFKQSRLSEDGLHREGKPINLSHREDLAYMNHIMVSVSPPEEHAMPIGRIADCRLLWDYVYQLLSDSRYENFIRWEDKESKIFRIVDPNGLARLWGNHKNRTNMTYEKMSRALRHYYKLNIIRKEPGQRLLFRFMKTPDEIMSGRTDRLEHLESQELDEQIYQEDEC
Chain of ETV1 (P50549 whole entry): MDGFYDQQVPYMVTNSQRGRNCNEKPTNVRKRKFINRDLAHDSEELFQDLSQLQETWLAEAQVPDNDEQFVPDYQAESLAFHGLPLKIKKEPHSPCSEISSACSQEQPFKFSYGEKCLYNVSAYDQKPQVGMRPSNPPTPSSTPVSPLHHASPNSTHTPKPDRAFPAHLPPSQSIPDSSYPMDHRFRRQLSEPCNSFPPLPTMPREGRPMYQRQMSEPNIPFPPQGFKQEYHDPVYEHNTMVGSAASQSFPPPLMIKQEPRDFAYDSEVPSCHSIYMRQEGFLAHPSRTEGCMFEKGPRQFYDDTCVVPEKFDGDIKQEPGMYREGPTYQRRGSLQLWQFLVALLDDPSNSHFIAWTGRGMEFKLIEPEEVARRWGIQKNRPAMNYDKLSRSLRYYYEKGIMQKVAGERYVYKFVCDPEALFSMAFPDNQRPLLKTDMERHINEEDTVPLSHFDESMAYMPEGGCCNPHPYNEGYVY

## CCCGCT
FEV
  binding signal: 1.35 fold enrichment (6-mer frequency, TF over GST control)
ETV5
  binding signal: 1.32 fold enrichment (6-mer frequency, TF over GST control)
HSF1
  binding signal: 1.26 fold enrichment (6-mer frequency, TF over GST control)
SPIC
  binding signal: 1.25 fold enrichment (6-mer frequency, TF over GST control)
ELF4
  binding signal: 1.49 fold enrichment (6-mer frequency, TF over GST control)
ELK4
  binding signal: 1.62 fold enrichment (6-mer frequency, TF over GST control)
ETV2
  binding signal: 1.16 fold enrichment (6-mer frequency, TF over GST control)
ELF3
  binding signal: 1.32 fold enrichment (6-mer frequency, TF over GST control)
CRX
  binding signal: 1.25 fold enrichment (6-mer frequency, TF over GST control)
ETV1
  binding signal: 1.44 fold enrichment (6-mer frequency, TF over GST control)
ERF
  binding signal: 1.37 fold enrichment (6-mer frequency, TF over GST control)
ETV3L
  binding signal: 1.47 fold enrichment (6-mer frequency, TF over GST control)
ETS2
  binding signal: 1.22 fold enrichment (6-mer frequency, TF over GST control)
SPDEF
  binding signal: 1.32 fold enrichment (6-mer frequency, TF over GST control)
ETV7
  binding signal: 1.36 fold enrichment (6-mer frequency, TF over GST control)
ELF5
  binding signal: 1.39 fold enrichment (6-mer frequency, TF over GST control)
ETV3
  binding signal: 1.36 fold enrichment (6-mer frequency, TF over GST control)
ETV6
  binding signal: 1.38 fold enrichment (6-mer frequency, TF over GST control)
